Results on 45 compounds are retold here after PubChem BioAssay AID651724 (National Center for Advancing Translational Sciences (NCATS), 2012).

Each structure is given as a SMILES string. Screen size: about 340,000 compounds; about 1,700 (0.5%) were called active. Another 2% or so got no clear call; they are omitted. What follows is part of a selection rich in actives, with near analogues and random picks from the rest. A number with no mark means an inactive call. No stated cut-off is given here; in the data, active means activity change below about -65%; inconclusive means mostly about -30% to -63%; inactive means weaker than that.
On the % scale 0 is the no-effect control and ±100 the full control effect.

In the assay the test system is CtBP / adenovirus E1A interaction (AlphaScreen). In words: qHTS Assay for Inhibitors of the CtBP/E1A Interaction. Conditions: AlphaScreen GST-E1A/His-CtBP binding, 1536-well; stronger effect = lower value. The source says:
Carboxyl-terminal binding protein (CtBP) is a co-repressor for many transcription factors. […] Our studies have shown that CtBP is overexpressed in multiple human cancers, including lung, breast, and head and neck cancers. In particular, it is over-expressed in 50% of primary lung cancer and 90% of metastatic lesions. CtBP suppresses epithelial-specific genes as well as genes critical for apoptosis, providing the underlying molecular mechanism for its role in tumorigenesis. […] Based on the above data, we hypothesize that 1) CtBP suppresses the pro-apoptotic and epithelial genes, therefore overexpressed CtBP in human cancer cells increases EMT and cancer survival; 2) decreasing CtBP's function represents a targeted therapy for lung cancer and potentially multiple cancer types. As a co-repressor, CtBP binds to E1A and other transcription factors through a conserved peptide motif to carry out its action. Inhibiting this interaction using small molecules can potentially serve as effective cancer therapeutics.
To this end, we have developed a homogenous AlphaScreen assay targeting the CtBP/E1A interaction. We performed a large scale HTS of the Molecular Libraries Small Molecule Repository (MLSMR) to identify inhibitors of the CtBP/E1A interaction as potential anti-cancer therapeutics. Compounds identified can also be used as chemical probes to better understand the biological functions of CtBP.
NIH Chemical Genomics Center [NCGC]
NIH Molecular Libraries Probe Centers Network [MLPCN]
Assay Submitter (PI): Rui Zhao, University of Colorado Denver
The first step of the 5uL AlphaScreen assay is to dispense assay buffer (50 mM Tris, pH 8.0, 300 mM NaCl, 0.05% BSA, 0.02% Tween 20, 1 mM TCEP) into a Greiner 1536 white solid bottom microtiter plate (789175-F). Five microliters is added to Column 1, 4 uL is added to Column 2 and 3 uL is added to Columns 3 through 48. A 5X protein solution (125 nM GST-E1A protein + 125 nM His-tagged CtBP protein) is mixed and 1 uL is dispensed to Columns 3-48. Using a 1536 pintool, 23 nL of compound is transferred to the assay plate and the plate is incubated with a lid at 37 deg C in the dark for two hours. A solution of 5X AlphaScreen beads is mixed (50 ug/mL Glutathione linked donor beads + Nickel chelated acceptor beads) and 1 uL is dispensed to Columns 2-48. The assay plate is incubated for one hour, with a lid, at 37 deg C in the dark. The plate is read using a Perkin Elmer Envision using an AlphaScreen protocol.
As for `CCCCCCCN=C(C)c1ccccc1O`, the activity change was 2.02%. For `CCOc1ccc(-n2c(O)c(/C=N/Nc3nnc(C)c(=O)[nH]3)c3ccccc3c2=O)cc1`, the activity change was -92.9% (active). For the compound `CC1CCN(S(=O)(=O)c2nnc(NC(=O)COc3ccccc3F)s2)CC1`, the activity change was 1.46%. To `O=C(NCCc1ccco1)c1nn(Cc2ccccc2)c(=O)c2ccccc12` belongs -2.1%; to `Cc1ccc(S(=O)(=O)N2C[C@H]3n4c(=O)ccc(=O)n4C[C@H](OC(=O)NC4CCCC4)[C@@]3(O)C2)cc1`, 2.31%; to `FC(F)(F)c1ccccc1Cc1c(-c2ccccc2)nc2c3ccccc3ccn12`, 6.14%. To `Cc1cc([N+](=O)[O-])c(NC2CCCCC2)c([N+](=O)[O-])c1` belongs -67.5% (active); to `Cc1ccc(NC(=O)CSc2nnc(CNC(=O)c3ccccc3F)o2)cc1Cl`, -15.1%. Take `O=[N+]([O-])c1ccc2nc(-c3ccccn3)[nH]c2c1`: the activity change is -90.6% (active). The value for `CC1CCCC(NC(=O)COC(=O)c2ccccc2C(=O)N(C)C2CCCCC2)C1C` (stereo not given) was -2.61%; that for `CSc1ccc(CN2CCC2(C)C(=O)NCc2ccccc2Br)cc1` (stereo not given) was -8.98%; that for `Fc1cccc(Cc2c(-c3ccc(Cl)cc3)nc3ccc(Cl)cn23)c1` was 0%. To `Cc1ccc(C(=O)NNC(=O)c2ccncc2)cc1S(=O)(=O)N1CCCCC1` belongs -2.42%; to `Cc1cc(NC(=O)CSc2ncc(C(F)(F)F)cc2Cl)no1`, -2.36%; to `CCOc1cc2ccccc2cc1C(=O)Nc1ccccn1`, -7.02%. To `CCN(CC)CCOc1ccc2c(c1)C(=NNC(=O)c1ccccn1)c1cc(OCCN(CC)CC)ccc1-2` belongs -70.2% (active); to `Cc1ccccc1S(=O)(=O)NC(=O)C1(C)CCN1C(=O)C1(c2ccc(Cl)cc2)CC1` (stereo not given), 9.59%; to `CC(C)c1cc(CN2CCOCC2)cc(C(C)C)c1O`, 4.14%.

Consider `Cc1cc(Br)cn2c(Cc3ccccc3C(F)(F)F)c(C3CCCCC3)nc12`, for which the activity change is -6.97%. The value for `CCN(CC)CCCN=Cc1c(O)n(-c2ccc(C)cc2)c(=O)c2ccccc12` was -3%. For the compound `COc1ccc(Cc2nnc(N/N=C/c3ccccc3O)[nH]c2=O)cc1OC`, the activity change was -73.4% (active).

Turning to `CNc1cncc(-c2ccc(NS(C)(=O)=O)cc2)n1`, the activity change was 0.0496%. The value for `O=C1c2ccccc2C(=O)c2c1cccc2N1CCN(Cc2ccccc2)CC1` was -94.4% (active); that for `CCOC(=O)N1CCN(C(=O)CSc2nc(=O)n3cccc(C)c3n2)CC1` was -4.84%; that for `COc1ccc(NC(=O)C2Cc3c(-c4ccc(Cl)cc4)ccnc3O2)cc1` (stereo not given) was 1.32%.

Regarding `O=C(Nc1ccc2c(c1)OCCO2)C(C1CC1)N1CCC(Cc2ccccc2)CC1` (stereo not given), the activity change is -10.3%. The value for `O=C(NCc1ccc(F)cc1)c1cc(C2CCCCN2C(=O)c2cccs2)on1` (stereo not given) was 4.5%; that for `Cc1ccc(Cn2c(C)c3cnn(CC(=O)NCc4ccccn4)c(=O)c3c2C)cc1` was -24.7%. The value for `CCN(CC)C(=O)CSc1nc2ccccc2o1` was 4.11%; that for `O=C(/C=C/c1ccccc1)Oc1coc(CSc2ncccn2)cc1=O` was -92.2% (active); that for `COc1cncc(-c2cnc3sc(NCCc4ccccn4)nn23)c1` was -68.3% (active). To `O=[N+]([O-])c1cccc(S(=O)(=O)NCc2ccccn2)c1` belongs 1.03%; to `COc1cccc(NC(=S)NCCCN2CCOCC2)c1`, 5.66%. As for `CCCS(=O)(=O)NC(=O)C1(C)CCCN(C(=O)c2ccnc(Cl)c2)C1` (stereo not given), the activity change was -15.6%.

Turning to `NS(=O)(=O)c1ccc(CCNS(=O)(=O)c2cccc3cccnc23)cc1`, the activity change was 3.18%. The value for `NC(=O)N/N=C\c1cccs1` was -12.4%; that for `O=C(OCC(=O)N1CCCCCC1)c1ccc(Cl)nc1` was -1.48%; that for `Oc1c(C(c2ccccn2)N2CCOCC2)ccc2cccnc12` (stereo not given) was -81.3% (active). The value for `Cc1cc([N+](=O)[O-])c(N2CCC[C@@H]2C(=O)O)c([N+](=O)[O-])c1` was 4.03%. For the compound `Cc1onc(-c2ccccc2)c1-c1nnc(COC(=O)c2ccc(N(C)C)cc2)o1`, the activity change is 2.13%. The value for `CCOC(=O)N1CCN(C(c2ccnc3ccccc23)c2nnnn2-c2c(C)cccc2C)CC1` (stereo not given) was 0%; that for `Cc1cccc(C)c1NC(=S)N1CCCCCC1` was 3.43%.

Consider `COc1ccc(OCC(=O)Nc2ccc(NC(=O)c3ccco3)c(C)c2)cc1`, for which the activity change was -2.52%. With `COc1ccc(C(C(=O)NCc2ccccc2)n2c(=O)c(-c3ccccc3)nc3ccccc32)cc1` (stereo not given), the activity change is 0%. The value for `CN(C)C(CNC(=O)c1cc(Br)c(Br)s1)c1ccco1` (stereo not given) was 0.728%.
